Laboratory results reported in PubChem BioAssay (NCI).
This is part of a sample that, as a whole, favours compounds with a hit. Of some 83,000 tested, about 20% had one in any assay.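 Treatment: one concentration, 48 hours, 96-well format. Scoring: percent growth, with anything below 10 considered active.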 Calls of active or inactive are those of the source.

Each molecule was assayed on OVCAR-3 ovarian (assay: NCI-60 one-dose screen, 48 h (100 = growth as untreated, 0 = no growth, -100 = all killed)). Settings: 10 µM.
Protocol: Growth inhibition of the OVCAR-3 human tumor cell line is measured as a screen for anti-cancer activity. Cells are grown in 96 well plates and exposed to the test compound for 48 hours. Compounds are tested at a single concentration, which is 10^-5 M for most compounds. The reported endpoint is percent growth (GI% or GIPRCNT), where numbers from 0 - 100% represent growth inhibition, and numbers from -100% - 0 represent cell death. For example, a value of 40 represents 60% growth inhibition. A value of 0 means no net growth occurred over the course of the experiment. A value of -40 indicates 40% of cells at the beginning of the experiment died by the end of the experiment. A value of -100 means all cells are dead at the end of the experiment.
NCI-60 Human Tumor Cell Lines Screen was performed using the standard one-dose NCI protocol, which is described in more detail at https://dtp.cancer.gov/discovery_development/nci-60/default.htm.
Compounds with GIPRCNT values below 10 were considered active. Activity score was based on GIPRCNT using the following formula: […]
Score is 0 for GIPRCNT values of 100 or above, 50 for GIPRCNT values of 0, and 100 for GIPRCNT values of -100.
With `CCCCC(CCCCCC(CCCC)NCc1ccc2c(c1)OCO2)NCc1ccc2c(c1)OCO2` (stereo not given) the growth was -100% (active). With `CCCCCCN1C(=O)C2=C(c3ccc(Cl)cc3)Nc3c(c(C)nn3-c3ccccc3)C2c2ccccc21` (stereo not given) the growth was 92.7% (inactive). For `Cc1ccc(N=Nc2c(N)nc(N)[nH]c2=O)cc1C`, the growth was 110% (inactive). With `CCCCCCNC(=O)Oc1ccc(/C(=C(/CC)Cc2ccccc2)c2ccc(OCCN3CCCCC3)cc2)cc1` the growth was 87.8% (inactive). In the case of `COc1ccc(OC)c(/C=C/c2nc(SCc3ccccc3)n(-c3ccc(Cl)cc3)n2)c1`, the growth is reported as 17.3% (inactive). `O=C(Nc1cccc(-n2cc(-c3ccncc3)c(-c3ccc(O)c(Cl)c3)n2)c1)c1ccc(N2CCOCC2)c(C(F)(F)F)c1` was tested, and the growth was 60.4% (inactive). With `Nc1ccc2c(c1)C1(CCC2)NC(=O)NC1=O` (stereo not given) the growth was 110% (inactive). For `O=C(Nc1cccc(-n2cc(-c3ccncc3)c(-c3cc(O)cc(Cl)c3)n2)c1)c1cc(C(F)(F)F)cc(C(F)(F)F)c1`, the growth was 15.2% (inactive). With `COc1cc(-c2cc(/C=C/C(=O)c3ccc(N)cc3)[nH]n2)cc(OC)c1OC` the growth was -45.9% (active). `O=C(Nc1cccc(Br)c1)c1cc(=O)[nH]c2ccccc12` was tested, and the growth was 92.4% (inactive). In the case of `C/C(=N\Nc1nc2ccccc2s1)c1ccncn1`, the growth is reported as 21.2% (inactive). In the case of `Cc1ccc(CC#N)cc1C`, the growth is reported as 95.4% (inactive). With `COc1ccc(-c2ccc3cc(C(=O)Nc4ccc(O)c(C(=O)/C=C/c5cc(OC)c(OC)c(OC)c5)c4)ccc3c2)cc1` the growth was 100% (inactive). With `CS(=O)(=O)Nc1cccc(-c2cc(-c3ccccc3Cl)c(C#N)c(N)n2)c1` the growth was -29.3% (active). `Nc1ccc2c(c1)Cc1cc(N)c(Br)cc1-2` was tested, and the growth was 115% (inactive). `Cc1cc(N(CCCNc2ccnc3cc(Cl)ccc23)Cc2ccc3c(c2)OCO3)nc(N2CCOCC2)n1` was tested, and the growth was -6.27% (active). For `CCN1CCC2(CC1)OC(c1ccccc1)C(c1ccccc1)O2` (stereo not given), the growth was 114% (inactive). With `CN1CC[C@@H](c2c(O)cc(O)c3c(=O)cc(-c4ccccc4Cl)oc23)[C@@H](O)C1` the growth was 13.6% (inactive). `Cc1cccc2c1O/C(=C\c1ccc([N+](=O)[O-])o1)C2=O` was tested, and the growth was -85.7% (active). With `COc1cc(-c2cc(/C=C/C(=O)c3ccc4c(c3)OCO4)[nH]n2)cc(OC)c1OC` the growth was 77.7% (inactive). In the case of `CN1CCCNc2c(c(=O)c2=O)NCCCN(C)CCCNc2c(c(=O)c2=O)NCCCN(C)CCCNc2c(c(=O)c2=O)NCCCN(C)CCCNc2c(c(=O)c2=O)NCCCN(C)CCCNc2c(c(=O)c2=O)NCCCN(C)CCCNc2c(c(=O)c2=O)NCCCN(C)CCCNc2c(c(=O)c2=O)NCCC1`, the growth is reported as 35.9% (inactive). For `N=c1nc(N)ncn1-c1ccccc1`, the growth was 116% (inactive). With `O=C(Nc1nc2ccccc2s1)Nc1ccc([N+](=O)[O-])cc1Cl` the growth was 38.1% (inactive). With `COc1ccc(/C(=C2/O[C@@H]([C@H]3COC(C)(C)O3)[C@H]3OC(C)(C)O[C@@H]23)c2cc(OC)c(OC)c(OC)c2)cc1O` the growth was 58.3% (inactive). In the case of `COc1ccc(-c2nn(-c3cccc(NC(=O)c4cccc(C(F)(F)F)c4)c3)cc2-c2ccncc2)cc1Cl`, the growth is reported as 11.9% (inactive). `Nc1c(C(=O)Nc2ccccc2Cl)sc2nc3c(cc12)C(=O)CCC3` was tested, and the growth was 56.4% (inactive). In the case of `O=C(c1cccs1)c1ccccc1Cc1ccccc1`, the growth is reported as 110% (inactive). In the case of `CC(C)(Cl)CCC1=C(Cl)C(=O)c2ccccc2C1=O`, the growth is reported as 22.9% (inactive). `COc1ccc(OC)c(/C=C/c2nnc(Nc3ccc(Cl)cc3)o2)c1` was tested, and the growth was 32.1% (inactive). With `COc1ccc2c(c1OC)O/C(=C\c1ncc([N+](=O)[O-])n1C)C2=O` the growth was -24.2% (active). In the case of `Nc1c(C(=O)Nc2cccc(F)c2)sc2nc3c(cc12)C(=O)CCC3`, the growth is reported as -3.4% (active). For `CCC(=O)N1C/C(=C/c2ccc(OC)cc2)C(=O)/C(=C/c2ccc(OC)cc2)C1`, the growth was -6.54% (active). For `O=S(=O)(NCCNc1nccc(-c2c(-c3ccc(F)cc3)nc3sccn23)n1)c1ccc2ccccc2c1`, the growth was 87.9% (inactive). For `COc1cc(-c2cc(/C=C3\C(=O)Nc4ccccc43)[nH]n2)cc(OC)c1OC`, the growth was 57.8% (inactive). For `O=C(Nc1ccc(OS(=O)(=O)c2ccccc2)cc1)C12CC3CC(CC(C3)C1)C2`, the growth was 63.9% (inactive). For `Cc1ccc(S(=O)(=O)OCCN(CCOS(=O)(=O)c2ccc(C)cc2)c2c[nH]c(=O)[nH]c2=O)cc1`, the growth was 120% (inactive). For `CC/C(=C(/c1ccc(OCCN(C)C)cc1)c1ccc(OC(=O)CCC(=O)c2c(C)[nH]c(/C=C3\N=C(c4ccc[nH]4)C=C3OC)c2C)cc1)c1ccccc1`, the growth was 33% (inactive). With `Fc1ccc2nc(-c3nc(-c4ccccc4)n4ccccc34)[nH]c2c1` the growth was 0.252% (active). With `Nc1nc(N)c(NC(=O)CNc2ccc(C(=O)O)cc2)c(N)n1` the growth was 118% (inactive). `N#Cc1cccc(OCc2nc(N)nc(N)c2-c2ccc(Cl)c(Cl)c2)c1` was tested, and the growth was 38.5% (inactive).
